The experiment is described as follows: inhibitors of HIV fusion peptide binding, primary screen, biochemical, uHTS, fluorescence dequenching (AID 1986). Conditions: cell-free peptide binding, 30 min, stronger effect = higher value.
[1] abbreviates: measured here: repeat confirmation average inhibition, at 18.6 µM.

In general, inhibition refers to the relative decrease from the control value, in per cent.

The campaign covered roughly 290,000 compounds. About 890 (0.31%) were called active. Cut-off read from the data, not from the text of the source: active = inhibition mostly above about 52% (no sharp cut-off); inactive = mostly below about 76%. The entries come from a sample that favours actives as a whole.

As to `NS(=O)(=O)c1ccc(-c2ccc(C=C3C(=O)c4ccccc4C3=O)o2)cc1`, the inhibition (at 20 µM) was 1.7% (inactive).
Turning to `Cc1ccn2c(Nc3ccc4c(c3)OCO4)c(-c3ccccn3)nc2c1`, under “at 20 µM”, the inhibition is 114% (active).
Consider `O=C1/C(=C\c2ccco2)SC(=S)N1c1ccc(O)cc1`, for which the inhibition was 57.7% (inactive) (at 20 µM) and -2% under setting [1].
`CCSC1=N/C(=C\c2ccc3c(c2)OCO3)C(=O)S1`: where the note is “at 20 µM”, the inhibition was 9.4% (inactive).
With `Cc1c2ccccc2nc2c(F)c(NCCO)c(F)c(F)c12`, the inhibition (at 20 µM) is 23.4% (inactive).
For `N#Cc1cccc(NC(=O)CSc2ccccc2)c1`, under “at 20 µM”, the inhibition is -0.6% (inactive).
As for `O=C(N/N=C/c1cc2c(cc1Br)OCO2)c1cc2ccccc2o1`, the inhibition (at 20 µM) is -0.4% (inactive).
`Nc1c(C(=O)NC2CC2)sc2nc3c(c(-c4ccco4)c12)CC/C3=C/c1ccco1`: the inhibition is 64.6% (inactive) (at 20 µM) and 21.7% under setting [1].
Regarding `O=C(c1cc(S(=O)(=O)N2CCCCC2)ccc1Cl)N1CCOCC1`, the inhibition (at 20 µM) was 0.1% (inactive).
On to `Cc1cc(C2C(C#N)=C(N)SC(N)=C2C#N)c(C)s1`, for which the inhibition (at 20 µM) was 51.9% (active) and the inhibition under setting [1] turned out to be 68.2%.
With `NC(=O)c1cc2ccccc2o/c1=N\NC(=O)c1ccncc1`, the inhibition (at 20 µM) is -1.9% (inactive).
Same read-out and setting: next, `CCCCN1C(=O)/C(=C/C=C2\Oc3ccccc3N2CC)SC1=S`: 149% (inactive).
In the case of `CC(C)(C)N/N=C/c1c(O)n(-c2ccc(Cl)cn2)c(=O)c2ccccc12`, the inhibition (at 20 µM) is 4% (inactive).
In the case of `COc1ccc(-n2c(O)c(/C=N/NS(=O)(=O)c3ccc(C)cc3)c3ccccc3c2=O)cc1OC`, the inhibition (at 20 µM) was 152% (inactive).
For the compound `CCOc1cc(/C=C2/C(=O)NN(c3cccc(Cl)c3)C2=O)ccc1O`, the inhibition (at 20 µM) is 31.4% (inactive).
Turning to `CC(C(=O)N1CCc2ccccc21)n1cccc1` (centres undefined), the inhibition (at 20 µM) was -2.3% (inactive).
Consider `Cc1ccccc1N=Cc1c(O)n(-c2nccs2)c(=O)c2ccccc12`, for which the inhibition (at 20 µM) is 2.3% (inactive).
Consider `CC(C)(C)c1ccc(-c2nnc3sc(-c4ccncc4)nn23)cc1`, for which, for the setting “at 20 µM”, the inhibition is -2.8% (inactive).
The same measure, in the same setting: the value for `CCCOc1ccc2c(CC)cc(=O)oc2c1C` was -0.2% (inactive); that for `COc1ccc2c(CC(=O)Nc3ncc(C)s3)coc2c1` was 1.1% (inactive); that for `CCCCc1ccc(-c2csc(/C(C#N)=C\c3ccco3)n2)cc1` was 58.3% (active).
For `O=C1NC(=Nc2ccccc2Cl)S/C1=C\c1cc([N+](=O)[O-])ccc1O`, the inhibition is 89.1% (active) (at 20 µM) and 124% under setting [1].
In the case of `O=C1/C(=C/c2ccco2)SC(=S)N1C1CCS(=O)(=O)C1` (centres undefined), the inhibition (at 20 µM) is 39.9% (inactive).
With `Nc1nnc(CC(=O)N/N=C\c2cc([N+](=O)[O-])ccc2O)s1`, the inhibition (at 20 µM) was 15.7% (inactive).
For `CC(=O)c1cc(NC(=O)c2cccc(C(F)(F)F)c2)c(=O)oc1C`, under “at 20 µM”, the inhibition was 0.8% (inactive).
Consider `Cc1cc(C)c2c(c1)NC(C(=O)O)C1CC=CC21` (centres undefined), for which the inhibition (at 20 µM) was 60.2% (active).
Turning to `O=C(CN1C(=O)/C(=C/c2ccco2)SC1=S)Nc1ccc(C(=O)O)c(O)c1`, the inhibition (at 20 µM) is 76.4% (active).
Take `N#C/C(=C\c1ccc(C(=O)O)cc1)c1nc2sc3c(c2c(=O)[nH]1)CCCC3`: under “at 20 µM”, the inhibition was 103% (active).
As for `O=C(O)c1ccccc1Nc1ccccc1C(=O)O`, the inhibition (at 20 µM) was 4% (inactive).
With `Cc1ccc(/C=C2/NC(=O)N(Cc3ccccc3)C2=O)s1`, where the note is “at 20 µM”, the inhibition was 36.8% (inactive).
Turning to `COc1ccc2nc(N3CCCCC3)c(/C=C3\SC(=S)NC3=O)cc2c1`, the inhibition (at 20 µM) was 53.6% (active).
On the same count and under the same terms, the value for `O=C(NCCSCc1c(F)cccc1Cl)c1ccco1` was -1.3% (inactive); that for `CC1(C)Cc2c(sc(NC(=S)NC(=O)c3ccccc3)c2C(=O)O)CO1` was 2.8% (inactive); that for `CCC(CCC(=O)Nc1cccc(C(=O)O)c1)C(=O)O` (centres undefined) was -0.2% (inactive).
On to `CCOc1cc(/C=C2/C(=O)ON=C2C)cc(Br)c1O`, for which the inhibition is, setting by setting: (at 20 µM) 57.8% (active); under setting [1], 51.8%.
Take `COc1ccc(NC(=O)/C(C#N)=C\C=C\c2ccco2)cc1`: the inhibition (at 20 µM) is 73.2% (inactive) and the inhibition under setting [1] was determined as -0.6%.
As to `Cc1cc(N2C(=O)C(O)=C(C(=O)c3ccco3)C2c2ccc([N+](=O)[O-])cc2)no1` (centres undefined), the inhibition (at 20 µM) was 1.4% (inactive).
Take `CC1CCC2(CC1)Nc1ccccc1C(=O)N2c1ccccc1` (centres undefined): where the note is “at 20 µM”, the inhibition is -0.5% (inactive).
With `COc1ccccc1OCCCCOc1ccccc1C(C)=O`, the inhibition (at 20 µM) is 0.9% (inactive).
As for `COc1ccc(N=Cc2cc(Cc3ccccc3Cl)cc([N+](=O)[O-])c2O)cc1OC`, the inhibition (at 20 µM) is 69.3% (inactive) and the inhibition under setting [1] was determined as 19.7%.
As to `Cc1cc(S(=O)(=O)N2CCCC2)c(C)s1`, where the note is “at 20 µM”, the inhibition was -1.2% (inactive).
In the case of `COc1ccc(Cl)cc1N1C(=O)CN(Cc2cc(OC)c(OC)c(OC)c2)C1=S`, the inhibition (at 20 µM) is 1% (inactive).
`Cc1ccc(/C=C/c2nc3sc(C(=O)O)c(C)c3c(=O)[nH]2)cc1[N+](=O)[O-]`: the inhibition (at 20 µM) is 73% (active).
On to `NC(=O)N/N=C/c1c(Sc2nnnn2-c2ccccc2)nc2ccccn2c1=O`, for which the inhibition (at 20 µM) is 0% (inactive).
With `COc1cccc2c(C)c(C(=O)O)[nH]c12`, where the note is “at 20 µM”, the inhibition was 67.9% (active).
Regarding `Cc1ccc(NC(=O)CN2C(=O)S/C(=C/c3ccc(-c4cc(C(=O)O)ccc4C)o3)C2=O)cc1C`, the inhibition (at 20 µM) was 63.2% (inactive) and the inhibition under setting [1] is 35.6%.
Take `CC1=NOC(=O)/C1=C/c1ccc(N(C)C)cc1`: the inhibition (at 20 µM) is -2.2% (inactive).
`O=C(N/N=C/c1ccc([N+](=O)[O-])o1)c1cn(-c2ccccc2)nc1-c1ccccc1`: the inhibition (at 20 µM) is 65.8% (inactive) and the inhibition under setting [1] stood at -1.2%.
Take `COC(=O)c1cc(=O)c2cccc(OC)c2[nH]1`: the inhibition (at 20 µM) was -2.4% (inactive).
Take `CC1=C(C#N)c2nc(N)c(C#N)c(C)c2/C1=C\c1ccc(OCC(=O)O)c(Cl)c1`: where the note is “at 20 µM”, the inhibition is 28% (inactive).
For the compound `CCOc1ccc2nc(SCC(=O)c3ccc(C)s3)sc2c1`, the inhibition (at 20 µM) was 0% (inactive).
For the compound `COC(=O)c1cc(S(=O)(=O)NCC2CCN(Cc3cccc(Cl)c3)CC2)c[nH]1`, the inhibition (at 20 µM) is -0.3% (inactive).
Take `O=C1OC(c2ccc(F)cc2)=C/C1=C\c1ccc(O)cc1`: under “at 20 µM”, the inhibition is 1.8% (inactive).
In the case of `Cc1ccccc1OCc1nc(-c2ccc(-n3cccc3)cc2)no1`, the inhibition (at 20 µM) was 3.2% (inactive).
In the case of `COc1ccc(-c2nc(NC(=O)C3CC(=O)N(c4ccc5c(c4)OCCO5)C3)sc2C)cc1` (centres undefined), where the note is “at 20 µM”, the inhibition is 2.7% (inactive).
As for `O=C(Nc1ccccc1C(=O)O)c1cccc(N2C(=O)c3ccccc3C2=O)c1`, the inhibition (at 20 µM) is 2.5% (inactive).
On to `O=[N+]([O-])c1ccccc1OCCCNCc1ccccc1`, for which the inhibition (at 20 µM) was 1.6% (inactive).
On to `CCOc1cc(/C=C2/C(=N)N3N=C(CC)SC3=NC2=O)ccc1OC(=O)c1ccco1`, for which the inhibition (at 20 µM) was 12.4% (inactive).
On the same count and under the same terms, the value for `CCOC(Cn1c(SCc2cc(C(C)=O)ccc2OC)nc2ccccc2c1=O)OCC` was 3.3% (inactive); that for `Cc1ccc(NC(=O)CSCc2cc(=O)n3cc(C)sc3n2)c(C)c1` was 0% (inactive).

The values above are taken from PubChem BioAssay AID1986 (Sanford-Burnham Center for Chemical Genomics, 2009).
